According to ChEMBL document CHEMBL4513135, “CO-ADD screening of IQOG CSIS (Spain) compounds”:
Fewer than 10 of roughly 21,000 compounds showed an effect of 50% or more. A selection follows. Potency and affinity values are given separately.

system: Acinetobacter baumannii; conditions: Concentration 32 ug.mL-1; ASSAY_TEST Inhibition of Bacterial Growth; detection method Absorption (OD600); MEDIA CAMHB; plate type 384well; NBS; CORNING #3640; time 18 hr

Row | Compound | Inhibition
1 | C#CCN(C)c1nc(NCCC2CCN(Cc3ccccc3)CC2)c(C#N)cc1C#N.Cl | -7.83%
2 | CCOC(=O)C1=C(C)Oc2nc3c(c(N)c2C1c1nccn1C)CCC3 (stereo not given) | 0.84%
3 | Nc1nc(N)c(C=O)c(-c2ccccc2)c1C=O | 5.37%
4 | Cn1ccnc1C1C2=C(CC(C)(C)CC2=O)Oc2nc3c(c(N)c21)CCCC3 (stereo not given) | -5.19%
5 | N#CC1=C(Cl)Oc2c(ccc3ccccc23)C1c1ccc([N+](=O)[O-])cc1 (stereo not given) | -15.4%
